Experimental data reported in PubChem BioAssay (NCATS).
Where “and” joins values, the source holds several entries; their conditions need not be identical. Identical values can stand only once. Inconclusive results are not listed. Calls of active or inactive are those of the source. Unless noted, calls come from the whole dose curve; as a rule, active = well fitted curve in the direction sought with a large enough effect; inconclusive = small, poorly fitted or top-dose-only effect, or another doubt; inactive = no such curve, though single readings can be large; an effect the other way counts as inactive or inconclusive. Numbered stars: 1 amine (or outer) side, 2 acyl side, 3 side chain; on linkers, the order of the positions; unused ones are H or OH. Bridge positions count the residues as written; N and C are the ends. Square brackets hold non-standard residues; d marks the D form. Peptide text beside a SMILES is read from it. I, II: the chains in the order shown. Actinocin(9to1) = Cc1c2oc3c(C)ccc(C(=O)[*:1])c3nc-2c(C(=O)[*:2])c(N)c1=O; NMeV = CN[C@H](C(=O)O)C(C)C; Sar = CNCC(=O)O

Columns and labels:
[1] = target: Retinoic acid receptor RXR-alpha (Homo sapiens) (UniProt P19793); assay: qHTS assay for small molecule agonists of retinoid X receptor alpha signaling (AID 588544; calls by dose curve;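 note: 0% = DMSO basal wells and 100% = reference agonist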)
Chain of Retinoic acid receptor RXR-alpha (Homo sapiens) (P19793 whole entry, looked up): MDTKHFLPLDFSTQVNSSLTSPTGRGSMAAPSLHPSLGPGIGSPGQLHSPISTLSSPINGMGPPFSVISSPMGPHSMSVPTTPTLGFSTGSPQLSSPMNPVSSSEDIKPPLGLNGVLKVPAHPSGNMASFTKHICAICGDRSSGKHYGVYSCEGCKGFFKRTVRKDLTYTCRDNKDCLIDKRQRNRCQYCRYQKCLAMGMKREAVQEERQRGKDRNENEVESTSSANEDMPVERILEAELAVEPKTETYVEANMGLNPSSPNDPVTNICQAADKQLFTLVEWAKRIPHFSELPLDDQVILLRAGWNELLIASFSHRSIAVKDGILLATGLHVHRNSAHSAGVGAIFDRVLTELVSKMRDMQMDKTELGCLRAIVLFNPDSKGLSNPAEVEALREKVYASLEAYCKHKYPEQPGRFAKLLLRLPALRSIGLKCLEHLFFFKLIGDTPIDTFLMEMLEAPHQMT

[2] = qHTS assay for small molecule antagonists of retinoid X receptor alpha signaling (AID 588546; active = well fitted inhibition curve with a large enough effect in the signal ratio, with a control signal flat, not every such curve was filed as active; the % refers to the signal ratio; note: potency is the fitted concentration of half-maximal effect;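 for max response: cells stimulated with 9-cis-retinoic acid as agonist; % is set by controls: 0 for no effect and ±100 for the full control effect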); conditions: HEK293T RXRa-UAS-bla, beta-lactamase ratio, antagonist mode; measured here: W530 green channel, cytotoxicity proxy
Procedure, shortened: (§1)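 Beta-lactamase reporter inhibition, read as CCF4 fluorescence ratio (ex 405, em 460/530 nm) after 2 h at RT. HEK293T UAS-bla cells, 2500/well, were stimulated with 9-cis-RA at 500 or 100 nM final alongside test compound for 18 h at 37 C.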

[3] = target: Retinoic acid receptor RXR-alpha (Homo sapiens) (UniProt P19793); assay: as above; conditions: HEK293T RXRa-UAS-bla, beta-lactamase ratio, antagonist mode
Procedure, shortened: as §1

[4] = target: Voltage-gated inwardly rectifying potassium channel KCNH2 (Homo sapiens) (UniProt Q12809); assay: qHTS Assay for Small Molecule Inhibitors of the Human hERG Channel Activity (AID 588834);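 note: top concentration of the series differs between compounds; % is set by controls: 0 for no effect and ±100 for the full control effect; lower thallium flux fluorescence means stronger hERG block; nearly all actives have a fitted effect of over 50% in size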
Chain of Voltage-gated inwardly rectifying potassium channel KCNH2 (Homo sapiens) (Q12809 whole entry, looked up): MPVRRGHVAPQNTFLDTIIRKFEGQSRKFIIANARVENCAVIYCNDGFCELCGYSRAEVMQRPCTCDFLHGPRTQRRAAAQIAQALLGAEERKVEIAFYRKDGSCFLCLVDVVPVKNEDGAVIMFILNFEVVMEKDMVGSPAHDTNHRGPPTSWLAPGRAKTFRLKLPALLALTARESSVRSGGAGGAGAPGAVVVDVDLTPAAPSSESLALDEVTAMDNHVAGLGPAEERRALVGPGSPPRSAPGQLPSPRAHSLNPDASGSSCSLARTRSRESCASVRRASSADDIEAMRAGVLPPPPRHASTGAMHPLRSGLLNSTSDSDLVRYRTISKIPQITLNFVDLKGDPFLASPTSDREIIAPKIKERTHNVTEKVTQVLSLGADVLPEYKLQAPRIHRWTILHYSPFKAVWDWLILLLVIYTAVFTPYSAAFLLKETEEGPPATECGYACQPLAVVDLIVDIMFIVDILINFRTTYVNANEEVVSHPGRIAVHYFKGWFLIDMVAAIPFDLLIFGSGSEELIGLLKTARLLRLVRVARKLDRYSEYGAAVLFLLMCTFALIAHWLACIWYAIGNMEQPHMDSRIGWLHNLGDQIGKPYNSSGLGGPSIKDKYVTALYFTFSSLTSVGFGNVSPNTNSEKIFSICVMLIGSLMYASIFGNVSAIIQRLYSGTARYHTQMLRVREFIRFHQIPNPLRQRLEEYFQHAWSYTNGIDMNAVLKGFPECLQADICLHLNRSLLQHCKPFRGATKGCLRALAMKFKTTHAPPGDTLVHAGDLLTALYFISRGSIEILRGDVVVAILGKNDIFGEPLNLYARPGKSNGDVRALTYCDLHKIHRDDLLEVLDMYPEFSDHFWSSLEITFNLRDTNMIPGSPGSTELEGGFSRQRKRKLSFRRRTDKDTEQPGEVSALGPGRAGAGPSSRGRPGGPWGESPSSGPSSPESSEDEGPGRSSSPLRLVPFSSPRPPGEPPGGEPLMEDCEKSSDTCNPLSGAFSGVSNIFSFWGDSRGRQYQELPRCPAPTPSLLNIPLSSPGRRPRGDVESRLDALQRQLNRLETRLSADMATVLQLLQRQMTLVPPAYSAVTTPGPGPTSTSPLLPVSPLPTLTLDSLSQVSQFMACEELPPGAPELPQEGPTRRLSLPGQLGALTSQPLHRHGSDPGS
Procedure, shortened: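 Homogeneous FluxOR thallium flux assay using hERG-expressing U2OS cells (BacMam). Compound treatment about 10 minutes preceded stimulation; reduced fluorescence taken as channel block.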

[5] = target: Luciferin 4-monooxygenase (Photinus pyralis) (UniProt P08659); assay: Biochemical firefly luciferase enzyme assay for NPC (AID 624030);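 note: purified P. pyralis luciferase at 10 nM with luciferin and ATP substrate; 0% = DMSO and -100% = full luciferase inhibition by PTC124 control; nearly all actives have a fitted effect of over 70% in size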
Chain of Luciferin 4-monooxygenase (Photinus pyralis) (P08659 whole entry, looked up): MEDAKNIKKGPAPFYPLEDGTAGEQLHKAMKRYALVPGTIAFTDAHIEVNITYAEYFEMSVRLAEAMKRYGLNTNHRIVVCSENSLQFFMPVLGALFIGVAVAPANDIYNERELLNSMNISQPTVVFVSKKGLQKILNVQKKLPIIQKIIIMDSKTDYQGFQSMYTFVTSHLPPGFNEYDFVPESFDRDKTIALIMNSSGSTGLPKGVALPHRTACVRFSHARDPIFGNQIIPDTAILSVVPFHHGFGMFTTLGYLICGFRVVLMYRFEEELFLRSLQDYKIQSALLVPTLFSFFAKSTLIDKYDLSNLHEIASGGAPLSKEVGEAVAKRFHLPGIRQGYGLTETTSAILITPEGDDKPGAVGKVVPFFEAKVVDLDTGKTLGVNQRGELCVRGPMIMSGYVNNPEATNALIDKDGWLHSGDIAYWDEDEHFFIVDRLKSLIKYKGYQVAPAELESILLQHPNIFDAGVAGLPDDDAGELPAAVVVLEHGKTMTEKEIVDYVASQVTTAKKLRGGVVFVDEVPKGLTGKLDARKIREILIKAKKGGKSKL
Procedure, shortened: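 Counter-screen for direct inhibition of the luciferase enzyme by approved-drug library compounds, run at 10 nM enzyme in 50 mM Tris acetate (final). Luminescence was read within 5 min of enzyme-buffer addition and normalized to PTC124 versus DMSO (0%).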

[6] = S16 Schwann cell viability assay (CellTiter-Glo assay) (AID 624031);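 note: cellular ATP luminescence as a viability measure; plate controls were DMSO-treated cells for no effect and cell-free wells for full effect; nearly all actives have a fitted effect of over 70% in size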
Procedure, shortened: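 This viability control uses native rat S16 Schwann cells grown in DMEM plus 10% FBS. After a 24 h compound treatment at 37 °C, CellTiter-Glo luminescence reports ATP content, scaled against DMSO-treated and cell-free wells.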

[7] = target: Thyroid hormone receptor beta (Homo sapiens) (UniProt P10828); assay: qHTS assay for small molecule agonists of thyroid hormone receptor beta signaling (AID 588545; calls by dose curve;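 note: 0% = DMSO only and 100% = 10 nM T3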)
Chain of Thyroid hormone receptor beta (Homo sapiens) (P10828 whole entry, looked up): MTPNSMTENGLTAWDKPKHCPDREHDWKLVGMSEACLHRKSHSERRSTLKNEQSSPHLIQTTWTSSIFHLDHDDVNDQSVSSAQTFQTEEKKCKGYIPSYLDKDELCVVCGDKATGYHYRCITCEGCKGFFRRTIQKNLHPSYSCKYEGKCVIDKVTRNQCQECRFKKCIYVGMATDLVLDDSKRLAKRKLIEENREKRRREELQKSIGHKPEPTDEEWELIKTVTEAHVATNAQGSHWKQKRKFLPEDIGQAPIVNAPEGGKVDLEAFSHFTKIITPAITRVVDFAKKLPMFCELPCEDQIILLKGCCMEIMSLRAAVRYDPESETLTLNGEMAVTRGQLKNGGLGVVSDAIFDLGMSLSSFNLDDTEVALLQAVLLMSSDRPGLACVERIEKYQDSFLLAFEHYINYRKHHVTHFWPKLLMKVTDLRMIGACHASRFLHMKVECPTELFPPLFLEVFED
Procedure, shortened: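 TR-UAS-bla GripTite HEK 293 cells (2500/well, medium with 2% charcoal/dextran FBS) were treated in agonist mode for 18 h at 37 C, titrated. Beta-lactamase was read by CCF4 ratio after 2 h; normalized to 10 nM T3 (100%) and DMSO, Hill-fitted for EC50 and efficacy.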

[8] = target: Thyroid hormone receptor beta (Homo sapiens) (UniProt P10828); assay: qHTS assay for small molecule antagonists of thyroid hormone receptor beta signaling (AID 588547; active = well fitted inhibition curve with a large enough effect in the signal ratio, with a control signal flat, not every such curve was filed as active; the % refers to the signal ratio; note: potency is the fitted concentration of half-maximal effect;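 for activity change % (negative = inhibition): cells stimulated with 0.4 nM T3 agonist during compound exposure; % is set by controls: 0 for no effect and ±100 for the full control effect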); conditions: TR-UAS-bla HEK293, beta-lactamase ratio, antagonist mode, 18 h
Procedure, shortened: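 TR-UAS-bla GripTite HEK293 cells in 2% charcoal/dextran FBS medium were preincubated 4 h at 37 C, given compound (0.59 nM to 92 uM) plus 0.4 nM T3 (final) for 18 h, then CCF4 for 2 h at RT; Hill fit gave IC50.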

[9] = S16 Schwann cell PMP22 intronic element firefly luciferase assay (AID 624032); note: nearly all actives have a fitted effect of over 30% in size; note: potency is the fitted concentration of half-maximal effect
Procedure, shortened: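 Rat S16 Schwann cells stably carrying a PMP22 intronic element-driven Fluc reporter were seeded overnight, then exposed to compounds for 24 h at 37 °C. Luminescence was normalized to PTC124 (positive control) and DMSO (0% activity).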

[10] = S16 Schwann cell PMP22 intronic element beta-lactamase assay (AID 624044; calls by dose curve; note: nearly all actives have a fitted effect of over 15% in size; note: potency is the fitted concentration of half-maximal effect;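 for ratio activity, negative = inhibition: 0% = DMSO and -100% = potassium clavulanate positive control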); conditions: S16 rat Schwann cells, PMP22 element beta-lactamase FRET, 24 h; ratio activity, negative = inhibition: at 38.3 µM (top of the series)
Procedure, shortened: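 Beta-lactamase reporter under a PMP22 intronic regulatory element in stable S16 rat Schwann cells; 24 h compound exposure. 460 nm blue signal normalized between DMSO (0%) and potassium clavulanate, with 535 nm FRET tracking viability; curves classed by r2 and response.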

[11] = target: Glutaminase kidney isoform, mitochondrial (Homo sapiens) (UniProt O94925); assay: qHTS for Inhibitors of Glutaminase (GLS): LOPAC Validation (AID 624146); note: potency is the fitted concentration of half-maximal effect; nearly all actives have a fitted effect of over 60% in size
Chain of Glutaminase kidney isoform, mitochondrial (Homo sapiens) (O94925 whole entry, looked up, canonical isoform): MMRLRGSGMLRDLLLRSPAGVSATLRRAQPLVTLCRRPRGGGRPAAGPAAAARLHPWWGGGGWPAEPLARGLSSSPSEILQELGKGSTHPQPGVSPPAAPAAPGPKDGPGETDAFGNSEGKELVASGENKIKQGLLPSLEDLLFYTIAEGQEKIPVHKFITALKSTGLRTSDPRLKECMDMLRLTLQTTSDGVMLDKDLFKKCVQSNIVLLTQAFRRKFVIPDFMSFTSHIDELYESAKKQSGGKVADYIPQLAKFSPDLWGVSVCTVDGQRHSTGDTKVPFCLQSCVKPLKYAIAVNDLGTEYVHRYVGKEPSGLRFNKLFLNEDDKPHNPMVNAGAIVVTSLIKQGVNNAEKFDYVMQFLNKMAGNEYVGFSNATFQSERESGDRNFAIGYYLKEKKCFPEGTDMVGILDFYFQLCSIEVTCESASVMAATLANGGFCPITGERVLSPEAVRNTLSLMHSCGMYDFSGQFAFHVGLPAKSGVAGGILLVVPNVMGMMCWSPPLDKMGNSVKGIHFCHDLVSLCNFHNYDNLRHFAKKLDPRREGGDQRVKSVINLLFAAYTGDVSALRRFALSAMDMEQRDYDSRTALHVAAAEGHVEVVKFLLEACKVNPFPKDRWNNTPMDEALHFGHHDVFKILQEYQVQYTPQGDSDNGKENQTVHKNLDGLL
Procedure, shortened: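 hKGA in 45 mM KH2PO4 (pH 8.2), 0.02% Tween-20 with compound, then 1mM L-Glutamine (stock as added) plus glutamate oxidase/HRP/Amplex red coupling mix. Fluorescence read initially and after 30 min at RT; signal change reflects glutamate formation.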

[12] = qHTS of Trypanosoma Brucei Inhibitors: LOPAC Validation (AID 624147); note: 0% is about no effect
Procedure, shortened: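 Screened from lowest to highest concentration, compounds were pinned into TbPYK/substrate mixtures, and ADP (130 uM final) was added. Plates sat at room temperature for 45 min prior to Kinase-Glo Plus detection by luminescence.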

[13] = target: Glucagon-like peptide 1 receptor (Homo sapiens) (UniProt P43220); assay: qHTS of GLP-1 Receptor Agonists: LOPAC Validation (AID 624148);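 note: 0% is about no effect; higher luminescence signal means agonism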
Chain of Glucagon-like peptide 1 receptor (Homo sapiens) (P43220 whole entry, looked up): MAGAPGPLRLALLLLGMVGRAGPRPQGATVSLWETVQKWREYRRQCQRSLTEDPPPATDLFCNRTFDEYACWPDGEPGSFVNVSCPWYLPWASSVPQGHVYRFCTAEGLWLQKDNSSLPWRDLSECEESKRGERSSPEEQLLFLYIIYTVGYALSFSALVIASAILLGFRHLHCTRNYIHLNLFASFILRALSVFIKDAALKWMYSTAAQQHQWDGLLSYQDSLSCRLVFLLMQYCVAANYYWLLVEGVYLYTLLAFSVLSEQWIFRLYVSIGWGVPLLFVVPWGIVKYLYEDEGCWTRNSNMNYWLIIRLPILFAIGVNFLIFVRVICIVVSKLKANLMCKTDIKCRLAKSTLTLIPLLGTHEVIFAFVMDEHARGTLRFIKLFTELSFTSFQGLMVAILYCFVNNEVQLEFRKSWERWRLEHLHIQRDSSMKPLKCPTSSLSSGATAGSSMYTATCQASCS
Procedure, shortened: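 HEK293 cells stably co-expressing a cAMP-responsive luciferase reporter and a hypersensitive GLP-1R were plated 12 h at 37 °C and exposed to compounds for 4-6 hr at 37 °C, 5% CO2. Luminescence was read 12 min after adding detection reagent.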

[14] = qHTS of Nrf2 Activators: LOPAC Validation (AID 624149); note: potency is the fitted concentration of half-maximal effect
Procedure, shortened: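 Following overnight seeding in 5% FBS OPTI-MEM, AREc32_Fluc cells receive compounds for a 24 hr incubation at 37 deg C with 5% CO2. Steady-Glo is added, and after 30 min at RT luminescence is recorded.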

[15] = HTS Assay for Allosteric Antagonists of the Human D2 Dopamine Receptor: Hit Validation in HTRF (AID 624455);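 note: stable D1 dopamine receptor cell line scored for blocking the D1 response; % is set by controls: 0 for no effect and ±100 for the full control effect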
Procedure, shortened: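 Validation of hits used D1 receptor stably expressed in cells with HTRF detection of response inhibition; origin screen measured calcium flux following EC80 dopamine in a force-coupled, inducible Hek293 Trex D2 cell line.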

[16] = Cytotoxicity counterscreen for NFkB agonists and antagonists (AID 624476); note: potency is the fitted concentration of half-maximal effect
[17] = qHTS Assay for Identification of Small Molecule Agonists for NFkB Signaling Pathway. (AID 624478);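 note: compounds tested together with TNF alpha at its EC50 of 10 pM; 0% is about no effect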
Procedure, shortened: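 Assay medium contained 0.5% FBS and 10 mM HEPES pH 7.3. Compounds were added together with TNF alpha (10 pM final), incubated 5 h at 37 C, and the beta-lactamase signal was measured fluorometrically.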

[18] = qHTS Assay for Identification of Small Molecule Antagonists for NFkB Signaling Pathway. (AID 624479; calls by dose curve;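 note: pathway stimulated with TNF alpha; potency is the fitted concentration of half-maximal effect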)
[19] = Cell Proliferation Assay against the TMD8 Cell Line (AID 651645); conditions: TMD8 DLBCL cell line proliferation/viability; at 46.1 µM (top of the series) unless noted;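 note: cells exposed to compound for 48 h before reading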
Procedure, shortened: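 Cell viability of the ABC DLBCL line TMD8 is measured by CellTiter-Glo luminescence following a 48-hour incubation with compound. Percent activity uses DMSO as 100% and 9.2 uM bortezomib (final) as 0%.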

[20] = target: Tumor susceptibility gene 101 protein (Homo sapiens) (UniProt Q99816); assay: qHTS Assay for Iinhibitors of HIV-1 Budding by Blocking the Interaction of PTAP/TSG101: Hit Validation (AID 651600); conditions: PTAP peptide/TSG101 UEV interaction, biochemical assay; note: potency is the fitted concentration of half-maximal effect; nearly all actives have a fitted effect of over 70% in size
Chain of Tumor susceptibility gene 101 protein (Homo sapiens) (Q99816 whole entry, looked up): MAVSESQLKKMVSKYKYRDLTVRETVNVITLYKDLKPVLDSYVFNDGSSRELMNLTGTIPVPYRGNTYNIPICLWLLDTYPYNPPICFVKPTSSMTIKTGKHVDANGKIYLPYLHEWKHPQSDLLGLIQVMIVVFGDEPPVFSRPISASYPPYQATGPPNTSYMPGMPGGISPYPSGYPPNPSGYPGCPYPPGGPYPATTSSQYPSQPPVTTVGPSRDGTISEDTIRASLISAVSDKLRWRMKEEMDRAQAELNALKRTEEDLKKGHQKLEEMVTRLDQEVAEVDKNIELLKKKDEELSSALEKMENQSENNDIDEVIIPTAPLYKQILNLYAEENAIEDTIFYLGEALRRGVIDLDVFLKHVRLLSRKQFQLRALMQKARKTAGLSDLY
Procedure, shortened: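 Measuring PTAP–Tsg101 interaction by FP: protein at 10 uM and fluorescent peptide at 50 nM (final), buffer 10 mM HEPES pH 7.5 with 0.15 M NaCl, 3 mM EDTA, 0.1 mM TCEP, 0.01% Tween 20; 20 min incubation, r.t.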

C=CCc1ccc(O)c(OC)c1
inactive: outcome [1] | max response [3] -1.42% and -1.33% | Potency [4] | Potency [5] | Potency [6]
-4.42% and -7.03%: max response [2]

CN(C)/N=N/c1nc[nH]c1C(N)=O
inactive: outcome [1] | outcome [7] | max response [3] 17.7% | activity change % (negative = inhibition) [8] -19.3% | Potency [4] | Potency [5] | Potency [6] | Potency [9]
-0.507%: max response [2]

COc1cc(/C=C/C(=O)O[C@H]2CC[C@]34C[C@]35CC[C@]3(C)[C@@H]([C@H](C)CCC=C(C)C)CC[C@@]3(C)[C@@H]5CC[C@H]4C2(C)C)ccc1O
inactive: Potency [4]

Nc1ccc(C(=O)O)cc1
inactive: outcome [1] | outcome [7] | max response [3] -5.07% | activity change % (negative = inhibition) [8] 15.2% | Potency [5] | Potency [6] | Potency [9]
14.8%: max response [2]

Oc1ccc(O)cc1
active: Potency [10] 19.9 µM | Potency [11] 2.51 µM | Potency [14] 18.4 µM
inactive: outcome [7] | Potency [4] | Potency [5] | outcome [12] | outcome [13] | outcome [15]

CCCC(=O)Nc1ccc(OCC(O)CNC(C)C)c(C(C)=O)c1 (stereo not given)
inactive: Potency [4]

CC(=O)Oc1ccc(C(c2ccc(OC(C)=O)cc2)c2ccccn2)cc1
inactive: activity change % (negative = inhibition) [8] 5.36% | Potency [4] | Potency [5] | Potency [6] | Potency [10]

O=C1OC(c2ccc(O)cc2)(c2ccc(O)cc2)c2ccccc21
active: Potency [9] 25.6 µM
inactive: outcome [1] | outcome [7] | max response [3] -28% | activity change % (negative = inhibition) [8] -18.5% and 8.75% | Potency [10]
6.51%: max response [2]

CN(C)CC/C=C1/c2ccccc2COc2ccc(CC(=O)O)cc21
inactive: Potency [4]

Cc1c2oc3c(C)ccc(C(=O)N[C@@H]4C(=O)N[C@H](C(C)C)C(=O)N5CCC[C@H]5C(=O)N(C)CC(=O)N(C)[C@@H](C(C)C)C(=O)O[C@@H]4C)c3nc-2c(C(=O)N[C@@H]2C(=O)N[C@H](C(C)C)C(=O)N3CCC[C@H]3C(=O)N(C)CC(=O)N(C)[C@@H](C(C)C)C(=O)O[C@@H]2C)c(N)c1=O (I: T[dV]P[Sar][NMeV] / II: T[dV]P[Sar][NMeV]; ester I:1-I:C, II:1-II:C; linker I:N-II:N via Actinocin(9to1))
-13.6% and -1.23%: max response [2]
active: Potency [3] 31.6 nM and 14.1 nM | Potency [8] 50.1 nM
inactive: outcome [7] | Potency [4] | Potency [5] | Potency [6]

COc1cccc2c1C(=O)c1c(O)c3c(c(O)c1C2=O)C[C@@](O)(C(=O)CO)C[C@@H]3O[C@H]1C[C@H](N)[C@H](O)[C@H](C)O1
0.7%: viability (% of control) [19]
-19.8%: max response [2]
inactive: outcome [7] | Potency [4] | outcome [17]
active: Potency [3] 2 µM | Potency [8] 5.62 µM and 4.47 µM | Potency [16] 33.2 nM | Potency [18] 6.68 µM

COc1cccc2c1C(=O)c1c(O)c3c(c(O)c1C2=O)C[C@@](O)(C(C)=O)C[C@@H]3O[C@H]1C[C@H](N)[C@H](O)[C@H](C)O1
inactive: Potency [4] | Potency [6] | Potency [9]
active: Potency [3] 5.62 µM | Potency [8] 5010 nM | Potency [10] 0.126 µM | Potency [20] 16.3 µM
-11.9%: max response [2]

CC(O)C(=O)O (stereo not given)
7.59%: max response [2]
inactive: outcome [1] | outcome [7] | max response [3] 2.3% | activity change % (negative = inhibition) [8] -8.09% | Potency [4] | Potency [5] | Potency [6] | Potency [9] | Potency [10]

Oc1c(I)cc(Cl)c2cccnc12
active: Potency [9] 11.4 µM
inactive: outcome [7] | activity change % (negative = inhibition) [8] -33.1% | Potency [4] | Potency [5]

COc1cc2c(cc1OC)[C@@H]1CC(=O)[C@@H](CC(C)C)CN1CC2
inactive: Potency [4]

CC(O)(P(=O)(O)O)P(=O)(O)O
-2.39%: max response [2]
inactive: outcome [1] | outcome [7] | max response [3] -16.3% | activity change % (negative = inhibition) [8] -8.4% | Potency [5] | Potency [6]

CN(C)C(=S)SC(=S)N(C)C
5.78%: max response [2]
inactive: outcome [1] | outcome [7] | max response [3] -27.1% | activity change % (negative = inhibition) [8] 10.8% | Potency [4]
